MITF inh – blocks human microphthalmia-associated transcription factor. AlphaScreen MITF homodimerization, bead proximity signal. inhibition, % at 2.6 µM. O75030. AID 1259374. 650,000 compounds, 0.91% hits; in the data active = inhibition above about 50%;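 note: 0% = vehicle wells with protein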
TEAD-YAP block – TEAD-YAP interaction inhibition; HEK-TIYL cells, TEAD-Gal4/YAP UAS-luciferase luminescence; inhibition, % at 9.12 µM; 640,000 compounds, 1.4% hits; AID 1259422; in the data active = inhibition above about 32%;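 note: 0% = median of test compound wells and 100% = reference inhibitor wells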
GPR151 ag – activators of human GPR151 | PathHunter beta-arrestin GPR151 cells, luminescence | Q8TDV0 | 650,000 compounds, 1% hits | activation, % at 11.2 µM; in the data active = activation above about 4.9%;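 note: 0% = median of compound wells and 100% = cells with positive control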
FBW7 activator – human FBW7 E3 ligase activation, primary screen; AlphaScreen FBW7–phospho-cyclin E peptide binding, activator screen; normalized activity (activation), % at 26.1 µM; Q969H0; AID 1259310; 650,000 compounds, 0.13% hits; in the data active = normalized activity above about 1.9%;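 note: purified mutant Fbw7 with reduced substrate affinity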
Target sequence (Q969H0 whole entry, looked up): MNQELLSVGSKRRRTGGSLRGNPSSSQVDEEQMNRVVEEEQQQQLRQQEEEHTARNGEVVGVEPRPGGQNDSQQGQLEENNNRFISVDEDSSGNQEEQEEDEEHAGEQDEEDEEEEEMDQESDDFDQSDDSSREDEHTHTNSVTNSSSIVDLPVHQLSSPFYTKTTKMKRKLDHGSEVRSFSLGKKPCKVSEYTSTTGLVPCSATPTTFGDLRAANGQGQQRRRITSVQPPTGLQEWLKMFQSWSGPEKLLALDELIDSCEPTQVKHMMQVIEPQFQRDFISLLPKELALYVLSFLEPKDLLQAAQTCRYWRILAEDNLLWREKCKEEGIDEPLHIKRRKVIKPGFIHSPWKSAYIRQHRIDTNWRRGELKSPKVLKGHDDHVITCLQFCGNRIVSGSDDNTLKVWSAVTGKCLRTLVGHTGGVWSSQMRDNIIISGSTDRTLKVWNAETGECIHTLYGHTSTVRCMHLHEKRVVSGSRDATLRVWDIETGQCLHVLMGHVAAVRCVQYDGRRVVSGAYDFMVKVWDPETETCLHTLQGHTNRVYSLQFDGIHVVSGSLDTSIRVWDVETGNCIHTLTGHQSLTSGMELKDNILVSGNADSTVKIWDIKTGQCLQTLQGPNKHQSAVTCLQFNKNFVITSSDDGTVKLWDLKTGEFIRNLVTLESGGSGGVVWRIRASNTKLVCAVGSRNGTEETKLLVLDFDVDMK
Starred values were filed as active, the others as inactive. Only some compounds are listed: those with a hit (about 3.5% of all), similar ones and a draw of the others.

SMILES | MITF inh | TEAD-YAP block | GPR151 ag | FBW7 activator
NC(=O)c1ccccc1Nc1ncnc2c1nc1n2CCCCC1 | -11.3 | 47.7* | 1.0 | -0.2
Cc1ccc(NC(=O)COc2ccc(Cl)cc2Cl)nc1 | 4.2 | 69.9* | -2.9 | 0.8
N#Cc1c(Cl)nc(Nc2ccccc2)c(Cl)c1Cl | 11.6 | 33.5* | 0.0 | 0.8
CC(=O)NC(c1ccc(N(C)C)cc1)c1ccc2cccnc2c1O (configuration not stated) | 58.6* | 81.8* | -0.6 | -2.0
COc1ccc2[nH]c3c(=O)n(CCC(=O)NC4CC4)c(=S)[nH]c3c2c1 | -3.0 | 10.5 | 0.3 | -0.4
O=[N+]([O-])c1ccccc1OCCOCCOc1ccccc1[N+](=O)[O-] | 3.4 | -4.0 | -0.2 | -0.1
CCNc1nc(NC(C)(C)C)nc(N(CC)C(N)=O)n1 | 5.8 | -2.0 | -0.1 | -0.1
COc1ccccc1N1CCN(c2nc(NCCO)c3cnn(C)c3n2)CC1 | 4.9 | 36.5* | 0.1 | -0.1
Cc1nc2sccn2c1C(=O)N1CCCC1 | -17.1 | -4.9 | -0.9 | -0.1
CCN(C(=O)c1cccc([N+](=O)[O-])c1)c1ccccc1 | 5.3 | 1.8 | -0.4 | 0.6
CCCCN(CCCNC(=O)c1c(C)cc(=O)oc1C)c1ccccc1 | 15.1 | -23.4 | 1.8 | 0.1
N#Cc1c(Cl)nsc1NC(=O)c1ccccc1F | -0.7 | 17.8 | 1.7 | 0.0
COc1cccc(CNC(=O)Nc2ccc(-c3cn[nH]c3)cc2SCCN2CCOCC2)c1 | 32.2 | -1.1 | -0.6 | 0.0
Cc1nn2c(N)c(-c3ccccc3)cnc2c1-c1ccc(Cl)cc1 | -3.7 | 32.9* | 0.7 | 0.1
Cc1ccc(N2C(=O)C3C4C=CC(C4)C3C2=O)c([N+](=O)[O-])c1 (configuration not stated) | -12.4 | 3.4 | 0.4 | 0.0
COc1ccc(-n2c(NC(C)=O)c[n+]3c2CCc2ccccc2-3)cc1 | -5.8 | 0.3 | -2.5 | 1.0
CCOC(=O)N1CCN(c2cc(=O)n(C)c(=O)n2Cc2ccc(F)cc2F)CC1 | 4.4 | 5.4 | 1.8 | 0.1
COCCNc1ccc2ncc(-c3ccc(O)c(OC)c3)n2n1 | -1.5 | 54.6* | 1.4 | -0.5
COc1ccccc1N1CCN(C(=O)c2sc3ncnc(N4CCN(c5ccccn5)CC4)c3c2C)CC1 | -5.0 | 35.3* | -0.8 | 0.0
COc1cccc2c1C(=O)c1c(O)c3c(c(O)c1C2=O)C[C@@](O)(C(C)=O)C[C@@H]3O[C@H]1C[C@H](N)[C@H](O)[C@H](C)O1 | 23.1 | 92.7* | -1.1 | -0.1
N#CC1=C(N)N(c2ccc(Cl)cc2)C2=C(C(=O)CCC2)C1c1ccc(Br)cc1 (configuration not stated) | -8.1 | 1.5 | 0.7 | -0.2
CCOc1ccc(C(=O)Nc2ccccc2O)cc1[N+](=O)[O-] | 5.7 | -29.6 | -0.7 | -0.1
COc1ccc(NC(=O)c2cc3nc(-c4ccc(Cl)cc4)cc(C(F)(F)F)n3n2)c(OC)c1 | -8.6 | 2.7 | -1.5 | 0.0
Cc1cc(Cl)ccc1OCC(=O)Nc1ccc(Cl)cn1 | 8.7 | -29.1 | -0.2 | 0.0
O=C(OCC(=O)N1CCN(C(=O)c2ccco2)CC1)c1cc(O)c(O)c(O)c1 | 80.9* | -8.1 | -1.5 | 0.1
SMILES | MITF inh | TEAD-YAP block | GPR151 ag | FBW7 activator
Cc1cnc(Nc2ccc(C(F)(F)F)cc2)nc1NCc1cccc(C(F)(F)F)c1 | -21.6 | 11.1 | -2.0 | 0.0
O=C1CCN(Cc2cccnc2)CCN1Cc1ccc(F)cc1Cl | 13.0 | 8.0 | 0.6 | 0.3
CN1CCN(c2ncn(-c3ccc(Nc4nccc(-c5cc(F)cc(N6CCC(O)CC6)c5)n4)cc3)n2)CC1 | 2.0 | 67.3* | -0.9 | -0.2
COc1ccc(-c2nnc3sc(NC(=O)c4ccccc4C)nn23)cc1 | -4.7 | -2.0 | 2.1 | 0.1
CCOc1ccc(S(=O)(=O)Nc2ccc3oc(C)c(C(=O)OCCOC)c3c2)cc1 | 2.8 | 57.3* | -0.8 | 0.1
COc1cccc2c1C(=O)c1c(O)c3c(c(O)c1C2=O)C[C@@](O)(C(=O)CO)C[C@@H]3O[C@H]1C[C@H](N)[C@@H](O)[C@H](C)O1 | 29.9 | 61.6* | 0.0 | -0.4
O=C(NCc1cccc(C(F)(F)F)c1)C1CCN(c2ccc(Nc3ccc(-n4ccnc4)cc3)nn2)CC1 | 10.9 | 34.7* | -3.2 | 0.2
CC(=O)Oc1ccc2c(=O)c(-c3ccc4c(c3)OCCCO4)coc2c1 | 4.0 | 66.9* | -2.1 | 0.0
Fc1ccc(-n2ncc3c(Oc4ccc(Cl)cc4)ncnc32)cc1 | 8.5 | 42.2* | 0.1 | -0.1
CC(=O)N1CCN(C2=NC(=O)/C(=C\c3ccccc3OC(C)C)S2)CC1 | 1.6 | -3.0 | 1.0 | 0.0
Cc1ccc(NC(=O)/C(C#N)=C/c2ccccc2O)cc1 | -15.5 | 49.2* | 1.6 | 0.0
CC1=NN(c2nc3ccccc3s2)C(=O)/C1=C\N(C)C | 9.3 | 67.8* | -8.6 | 0.1
Cn1c(=O)oc2cc(S(=O)(=O)NC3CCN(Cc4ccccc4)CC3)ccc21 | 13.3 | -1.1 | -1.1 | 0.0
Oc1ccc(-c2cnc3ccccc3n2)cc1 | -5.7 | 52.3* | -10.0 | -0.1
CCOC(=O)C1CCN(c2nc3ccc(CC)cc3s2)CC1 | -5.0 | 55.5* | -1.3 | 0.9
c1cncc(CNc2nc(Nc3ccc4ncccc4c3)nc3c2ncn3-c2ccsc2)c1 | 3.2 | 33.2* | -1.5 | -0.1
Cc1cc(N2CCCC2)c(C)cc1/C=C\[N+](=O)[O-] | -3.2 | 53.8* | 1.2 | -0.2
COC(=O)N(NC(=O)C(C)C)c1ccccc1 | 12.6 | 2.0 | -0.7 | 0.1
CCOC(=O)c1cccc(NC(=O)CCC2CCCCC2)c1 | 12.1 | -9.2 | -1.4 | 2.1*
Cc1ccc2nc(-c3ccc(C)c(N)c3)oc2c1 | 11.0 | 54.6* | -8.0 | 0.7
COC(=O)C1OC2OC3(CCCCC3)OC2C2OC3(CCCCC3)OC12 (configuration not stated) | -10.9 | -5.0 | 1.1 | 0.1
CCOC(=O)c1cnn(-c2nc(C)nc3sc(-c4ccccc4)cc23)c1/N=C/N(C)C | 0.0 | 34.1* | 1.8 | 0.0
COc1ccc2c(c1)CC(C(=O)Nc1ccc(-c3ccnc(N)n3)cc1O)CO2 (configuration not stated) | 18.9 | 9.7 | 1.0 | 0.1
CCN1/C(=C/c2c3ccccc3cc[n+]2CC)C=Cc2ccccc21 | 21.8 | 89.5* | 1.4 | -0.3
c1ccc(Oc2nc(NCCN3CCOCC3)c3ncn(-c4ccccc4)c3n2)cc1 | 20.5 | 34.1* | 0.8 | 0.2
COc1ccc(-c2cc(O)cc(O)c2)cc1 | -11.6 | 33.9* | 0.3 | 0.2
O=C1C(C=NCc2cccnc2)=C(O)c2ccccc21 | 5.3 | 38.5* | -0.4 | -0.3
COC(=O)Nc1ccc(S(=O)(=O)N2c3ccccc3CCC2C)cc1 (configuration not stated) | -8.1 | 52.6* | 1.4 | 0.1
O=C(/C=C/c1ccco1)Nc1ccccn1 | 1.4 | 50.8* | -7.2 | -1.8
COc1ccc(S(=O)(=O)N2CCC(Nc3nc(C(F)(F)F)cc(=O)[nH]3)CC2)cc1 | -4.8 | 0.4 | 1.1 | 0.3

Bioassay records deposited in PubChem BioAssay by The Scripps Research Institute Molecular Screening Center.
